Measurements taken from PubChem BioAssay AID1159580 (chemical genetic matrix, 2015).
“And” between values parts separate entries of the source, which are not always exact repeats. Equal entries are not always repeated. The whole screen tested about 5,500 compounds, of which about 2,000 (36%) were called active. About 18% were inconclusive and are not listed. No stated cut-off is given here; in the data, active means normalized growth mostly below about 0.91 (no sharp cut-off); inconclusive means no clear call, values can overlap the other calls; inactive means mostly above about 0.92. The list shows a part of the results.

Assay: chemical genetic growth profiling, strain panel (AID 1159580);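 further: tested at 20 µM; growth read once vehicle control cultures reached saturation at 30 °C; 1 = growth at the plate median or of vehicle wells; lower values mean less growth of the strain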
Settings: S. cerevisiae deletion strains, growth OD
[1] = locus YAL013W, strain DEP1, hits give low values
[2] = locus YBR229C, strain ROT2, hits give low values
[3] = locus YDL101C, strain DUN1, hits give low values
[4] = locus YEL061C, strain CIN8, hits give low values
[5] = locus YHR030C, strain SLT2, hits give low values
[6] = locus YLR039C, strain RIC1, hits give low values
[7] = locus YMR263W, strain SAP30, hits give low values
[8] = locus YNL128W, strain TEP1, hits give low values
[9] = locus YPL055C, strain LGE1, hits give low values
[10] = locus YPL241C, strain CIN2, hits give low values
[11] = locus YHR079C, strain IRE1, hits give low values
[12] = locus YJL095W, strain BCK1, hits give low values
[13] = locus YJR066W, strain TOR1, hits give low values
[14] = locus YLR113W, strain HOG1, hits give low values
[15] = locus YNL183C, strain NPR1, hits give low values
[16] = locus YOR061W, strain CKA2, hits give low values
[17] = locus YOR231W, strain MKK1, hits give low values
[18] = locus YPL256C, strain CLN2, hits give low values

Measured: normalized growth

COc1nc(N)nc(SC)n1
inactive: [1] 0.995 | [2] 1 | locus YCL061C, strain MRC1, hits give low values 0.988 | [3] 1 | locus YDR150W, strain NUM1, hits give low values 1 | [4] 0.989 | locus YGR078C, strain PAC10, hits give low values 1.02 | locus YGR229C, strain SMI1, hits give low values 0.985 | [5] 1.05 | locus YHR087W, strain rtc3, hits give low values 0.992 | locus YJR043C, strain POL32, hits give low values 0.987 | locus YJR075W, strain HOC1, hits give low values 0.987 | locus YKL190W, strain CNB1, hits give low values 0.974 | [6] 0.97 | locus YLR058C, strain SHM2 (second series), hits give low values 0.989 | locus YLR085C, strain ARP6, hits give low values 0.984 | locus YLR262C, strain YPT6, hits give low values 0.974 | locus YML094W, strain GIM5, hits give low values 1.12 | locus YMR219W, strain ESC1, hits give low values 0.993 | [7] 0.984 | [8] 0.979 | locus YNL153C, strain GIM3, hits give low values 1 | locus YNL298W, strain CLA4 (second series), hits give low values 0.98 | locus YNL322C, strain KRE1, hits give low values 1 | locus YNR030W, strain Alg12, hits give low values 1.02 | locus YOL006C, strain TOP1, hits give low values 0.978 | [9] 1.01 | [10] 1.14 | locus YPR135W, strain CTF4, hits give low values 1.03

COc1cc(C(=O)Oc2c(Cl)cc(Cl)cc2C=Nc2cccc([N+](=O)[O-])c2)cc(OC)c1OC
inactive: locus YAR019C, strain CDC15, hits give low values 0.959 | locus YBL105C, strain PKC1, hits give low values 0.971 | locus YBR135W, strain CKS1, hits give low values 0.973 | locus YBR136W, strain MEC1, hits give low values 0.977 | locus YBR160W, strain CDC28, hits give low values 0.98 | locus YDL017W, strain CDC7, hits give low values 0.982 | locus YDL028C, strain MPS1, hits give low values 0.962 | [3] 0.985 | locus YDL108W, strain KIN28, hits give low values 0.971 | locus YDL132W, strain cdc53, hits give low values 0.962 | locus YDR052C, strain DBF4, hits give low values 0.987 | locus YDR054C, strain cdc34, hits give low values 0.956 | locus YDR226W, strain ADK1, hits give low values 0.964 | locus YFL009W, strain cdc4, hits give low values 0.958 | locus YFL029C, strain CAK1, hits give low values 0.98 | locus YFR003C, strain YPI1, hits give low values 0.976 | locus YFR028C, strain CDC14, hits give low values 0.965 | locus YIL147C, strain SLN1, hits give low values 0.973 | locus YJL128C, strain PBS2, hits give low values 0.921 | locus YJR016C, strain ILV3, hits give low values 0.988 | locus YJR066W, strain TOR1 (second series), hits give low values 0.801 | locus YKL193C, strain SDS22, hits give low values 0.979 | locus YKL203C, strain TOR2, hits give low values 0.738 | locus YMR001C, strain CDC5, hits give low values 0.981 | locus YMR277W, strain FCP1, hits give low values 0.972 | locus YNL006W, strain LST8, hits give low values 0.995 | locus YNL161W, strain CBK1, hits give low values 0.982 | locus YNL207W, strain RIO2, hits give low values 0.966 | locus YNL222W, strain SSU72, hits give low values 0.98 | locus YOL078W, strain AVO1, hits give low values 0.978 | locus YOR329C, strain SCD5, hits give low values 0.985 | locus YPL209C, strain IPL1, hits give low values 0.978 | locus YPR025C, strain CCL1, hits give low values 0.973 | locus YPR106W, strain ISR1, hits give low values 0.959 | locus YPR111W, strain DBF20, hits give low values 0.928 | strain NNK1, hits give low values 0.963 | strain TSCII, hits give low values 0.982
active: locus YDL214C, strain PRR2, hits give low values 0.607 | locus YDR477W, strain SNF1, hits give low values 0.626 | locus YER123W, strain YCK3, hits give low values 0.415 | locus YER133W, strain GLC7, hits give low values 0.59 | locus YFR019W, strain FAB1, hits give low values 0.706 | locus YGR040W, strain KSS1, hits give low values 0.648 | locus YGR052W, strain FMP48, hits give low values 0.561 | locus YGR092W, strain DBF2, hits give low values 0.336 | [5] 0.387 | [11] 0.438 | locus YHR082C, strain KSP1, hits give low values 0.569 | locus YHR205W, strain SCH9, hits give low values 0.473 | [12] 0.473 | locus YJL157C, strain FAR1, hits give low values 0.629 | [13] 0.427 | locus YKL048C, strain ELM1, hits give low values 0.776 | locus YKL067W, strain YNK1, hits give low values 0.613 | locus YKL101W, strain HSL1, hits give low values 0.678 | [14] 0.577 | locus YLR133W, strain CKI1, hits give low values 0.621 | locus YLR403W, strain SFP1, hits give low values 0.51 | locus YML070W, strain DAK1, hits give low values 0.642 | locus YMR205C, strain PFK2 (second series), hits give low values 0.646 | locus YNL020C, strain ARK1, hits give low values 0.597 | [15] 0.54 | locus YNL307C, strain MCK1 (second series), hits give low values 0.566 | locus YOL136C, strain PFK27, hits give low values 0.597 | [16] 0.576 | locus YOR119C, strain RIO1, hits give low values 0.642 | [17] 0.494 | locus YPL031C, strain PHO85, hits give low values 0.6 | locus YPL153C, strain RAD53, hits give low values 0.619 | locus YPL204W, strain HRR25, hits give low values 0.58 | [18] 0.481

CC(=O)Oc1cc(C)c2c(c1C(OC(C)=O)OC(C)=O)Oc1c(c(C)c(OC(C)=O)c3c1C(OC(C)=O)OC3=O)OC2=O (stereo not given)
inactive: [1] 0.98 | locus YBR021W, strain FUR4, hits give low values 1.01 | [2] 0.989 | locus YCL029C, strain bik1, hits give low values 0.98 | locus YDL035C, strain GPR1, hits give low values 1.03 | locus YDL074C, strain BRE1, hits give low values 0.998 | [3] 0.983 | locus YDL134C, strain PPH21, hits give low values 0.983 | locus YDL185W, strain tfp1, hits give low values 0.965 | locus YDL192W, strain arf1, hits give low values 1.01 | locus YDR101C, strain arx1, hits give low values 1.03 | locus YDR162C, strain NBP2, hits give low values 0.998 | locus YDR318W, strain mcm21, hits give low values 0.98 | locus YDR388W, hits give low values 0.982 | locus YDR502C, strain sam2, hits give low values 0.968 | [4] 0.985 | locus YER110C, hits give low values 0.97 | locus YER155C, strain BEM2, hits give low values 1.01 | locus YER167W, strain BCK2, hits give low values 0.995 | locus YGL078C, strain dbp3, hits give low values 0.973 | locus YGL086W, strain mad1, hits give low values 0.995 | locus YGL248W, strain PDE1, hits give low values 0.967 | locus YGR135W, strain pre9, hits give low values 0.952 | locus YGR252W, strain gcn5, hits give low values 1.06 | [5] 0.952 | locus YHR079C, strain IRE1 (second series), hits give low values 0.983 | [11] 0.93 | locus YHR094C, strain hxt1, hits give low values 0.978 | locus YHR129C, strain ARP1, hits give low values 0.983 | locus YHR200W, strain rpn10, hits give low values 0.988 | locus YIL066C, strain RNR3, hits give low values 0.983 | locus YIL073C, strain SPO22, hits give low values 1.02 | locus YIL125W, strain kgd1, hits give low values 0.978 | locus YIR030C, strain dcg1, hits give low values 0.964 | [12] 0.988 and 0.963 | locus YJL134W, strain LCB3, hits give low values 0.985 | locus YJL168C, strain set2, hits give low values 0.991 | locus YJL187C, strain SWE1 (second series), hits give low values 0.961 | [13] 0.889 | locus YKL009W, strain mrt4, hits give low values 1 | locus YKL068W, hits give low values 0.969 | locus YKL085W, strain MDH1 (second series), hits give low values 0.97 | locus YKL085W, strain MDH1, hits give low values 0.97 | locus YKR001C, strain vps1, hits give low values 1 | [6] 0.943 | locus YLR058C, strain SHM2, hits give low values 0.993 | locus YLR102C, strain apc9, hits give low values 0.974 | locus YLR268W, strain sec22, hits give low values 1.01 | locus YLR342W, strain FKS1 (second series), hits give low values 1.06 | locus YLR371W, strain rom2, hits give low values 0.998 | locus YLR418C, strain cdc73, hits give low values 0.989 | locus YML016C, strain PPZ1, hits give low values 0.971 | locus YML032C, strain rad52, hits give low values 0.997 | locus YML124C, strain tub3, hits give low values 0.968 | locus YMR078C, strain ctf18, hits give low values 0.978 | locus YMR223W, strain ubp8, hits give low values 0.989 | [7] 0.982 | locus YMR307W, strain GAS1, hits give low values 1.02 | locus YNL067W, strain RPL9B, hits give low values 0.983 | [8] 0.99 | [15] 0.911 | locus YNL233W, strain BNI4, hits give low values 0.973 | locus YNL250W, strain rad50, hits give low values 0.921 | locus YNL271C, strain bni1, hits give low values 0.968 | locus YNL298W, strain CLA4, hits give low values 0.967 | locus YNL307C, strain MCK1, hits give low values 0.974 | locus YNR052C, strain pop2, hits give low values 0.961 | locus YOL012C, strain htz1 0.831 | locus YOL147C, strain pex11, hits give low values 0.99 | [16] 0.982 | locus YOR069W, strain VPS5, hits give low values 0.974 | locus YOR136W, strain idh2, hits give low values 1 | locus YOR144C, strain elg1, hits give low values 0.978 | locus YOR184W, strain ser1, hits give low values 1.05 | [17] 0.942 | locus YOR316C, strain cot1, hits give low values 0.978 | [9] 1.05 | [10] 0.989 | [18] 0.892 | locus YPR119W, strain clb2, hits give low values 0.981 | locus YPR141C, strain kar3, hits give low values 0.956 | locus YPR163C, strain tif3, hits give low values 0.974 | locus YPR167C, strain met16, hits give low values 0.979 | strain wtn01, hits give low values 1.04
active: [14] 0.832
